# Screens (PubChem)
# F-actin modifier: modifiers of F-actin cytoskeleton organization, primary screen, imaging, HUVEC, phalloidin staining, high-content imaging; HUVEC TNFa F-actin phalloidin imaging; inhibition, % at 2 µM; 0.18% of 91,000 active; AID 836, 2007;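 active means inhibition above the batch mean plus 3 SD and confirmed as a hit by visual image inspection, cut at about 30% in these data, passing the limit was not always enough; inconclusive means above the inhibition threshold but rejected on visual inspection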
# S1P2 antag: human S1P2 receptor antagonists, primary screen, cell-based | cell-based S1P2 antagonist assay, inhibition at 5 uM | Sphingosine 1-phosphate receptor 2 (Homo sapiens), O95136 | inhibition, % at 5 µM | 0.21% of 97,000 active; in the data active means inhibition above about 45%;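 further: CRE beta-lactamase reporter cells expressing human S1P2 stimulated with S1P; 0% = agonist at EC80 alone and 100% = agonist plus reference antagonist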
# Target sequence (O95136 whole entry, looked up): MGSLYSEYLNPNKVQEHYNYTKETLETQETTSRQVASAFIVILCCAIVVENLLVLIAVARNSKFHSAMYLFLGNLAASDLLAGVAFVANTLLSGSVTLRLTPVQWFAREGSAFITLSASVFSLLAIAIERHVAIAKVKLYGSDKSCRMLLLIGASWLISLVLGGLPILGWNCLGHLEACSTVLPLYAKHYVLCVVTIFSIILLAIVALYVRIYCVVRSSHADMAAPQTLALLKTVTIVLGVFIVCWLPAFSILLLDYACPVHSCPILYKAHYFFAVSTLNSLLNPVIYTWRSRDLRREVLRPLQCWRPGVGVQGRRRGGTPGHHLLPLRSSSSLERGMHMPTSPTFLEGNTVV
# VCAM1 TNFa inh: inhibitors of TNFa-induced VCAM1 expression, primary screen, imaging, HUVEC, TNFa stimulus, immunofluorescence; HUVEC TNFa-induced VCAM-1 immunofluorescence, high-content imaging; 0.48% of 95,000 active; inhibition, % at 2 µM; AID 802, 2007;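 active means inhibition above the batch mean plus 3 SD, with images confirmed as a hit by eye, cut at about 37% in these data; inconclusive means inhibition above that limit but hit not confirmed in images; inactive means inhibition not above that limit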;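 further: 0% = TNF-stimulated DMSO wells and 100% = unstimulated control wells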
# S1P2 agonist: S1P2 receptor agonists, primary screen, cell-based; Sphingosine 1-phosphate receptor 2 (Homo sapiens), O95136; S1P2-expressing cell line, agonist reporter read-out; activation, % at 4.5 µM; 0.46% of 97,000 active; AID 729, 2007; in the data active means activation above about 16%;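 further: 0% = vehicle low control and 100% = maximal reference agonist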
# TNFa cytotox: cytotoxicity in TNFa-stimulated HUVEC, primary screen, cytotoxicity control for VCAM1 expression modulator project, imaging, Hoechst nuclei count; 0.17% of 93,000 active; cell count reduction, % at 2 µM; HUVEC TNFalpha-stimulated, Hoechst cell count;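 active means cell count reduction exceeding the screen mean by over 5 SD, scaled to untreated wells per plate, cut at about 78% in these data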;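 further: cells counted after 24 h of TNF alpha exposure following the 1 h pretreatment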
# E-sel TNF inh: E-selectin induction blockers in HUVEC – imaging, immunofluorescence, high content, primary screen | inhibition, % at 2 µM | 0.71% of 120,000 active | HUVEC TNFa-induced E-selectin immunofluorescence;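 active means inhibition above the batch mean plus 3 SD, and confirmed as a hit on visual image review, cut at about 43% in these data; inconclusive means passes the inhibition cutoff but fails visual image review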;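 further: 0% = TNF-stimulated DMSO wells and 100% = unstimulated control wells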
# The depositor's hits bear a star; ? = inconclusive; . = no result given. Sampled rows, rich in hits. Any-hit rate of the full collection: about 1.6%.
SMILES,F-actin modifier,S1P2 antag,VCAM1 TNFa inh,S1P2 agonist,TNFa cytotox,E-sel TNF inh
CCOC(=O)c1c(NC(=O)c2ccccc2)sc2c(O)c(CN(CC)CC)ccc12,32,21,5,-6,-24,.
Cc1cc(NCCCn2ccnc2)n2c(nc3ccccc32)c1C#N,-3,12,1,1,0,3
COc1ccc(OC)c(N(CC(=O)NC2CC2)S(=O)(=O)c2ccc(C)cc2)c1,-1,-5,-46,-4,90*,10
COc1ccc(-c2nnc3n2N=C(C)CS3)cc1OC,-3,6,1,-7,-24,-28
N#C/C(=C\c1cc(Cl)cc(Cl)c1O)C(=O)NC1CCCCC1,16,14,23,-7,22,100*
c1ccc(OCCSc2nnnn2-c2ccccc2)cc1,23,14,-8,62*,13,.
COc1ccc(C2=Nn3c(nnc3C3CCCCC3)SC2)cc1OC,-5,-88,8,36*,-14,7
COc1ccc(NC(=O)/C(Cl)=C(/Cl)S(=O)Cc2ccccc2Cl)cn1 (stereo unspecified),.,.,.,.,.,100*
CC1SC2(NC1=O)C1CC3CC(C1)CC2C3 (stereo unspecified),.,.,.,.,.,-13
COc1ccc(-c2cc(=O)[nH]c(NCc3ccccc3)n2)cc1,7,-38,100*,-1,99*,23
CCOC(=O)Cc1c(C)nc2c(-c3ccccc3)c(C)[nH]n2c1=O,-5,7,-6,-2,5,0
Cc1cccc(C)c1NC(=O)CN(C)C(=O)/C=C/c1cccs1,.,.,.,.,.,93*
CC(C)CC(CO)N1CCN(C(=O)c2ccc(C(C)(C)C)cc2)CCC1=O (stereo unspecified),.,.,.,.,.,-19
COc1ccc(OC)c(S(=O)(=O)NC(N)=NCCc2ccccc2OC)c1,.,.,.,.,.,-11
CCc1nc(SCC(=O)Nc2cc(C)on2)n[nH]1,0,6,10,-11,-16,16
O=C(Nc1ccccc1C(=O)NC(Cc1c[nH]c2ccccc12)C(=O)O)c1ccco1 (stereo unspecified),-16,10,12,-1,3,0
CCCCN(C(=O)CCC(=O)Nc1cc(C)on1)C(C(=O)NC(C)(C)C)c1cccc(OC)c1OC (stereo unspecified),-37,-13,14,-2,-10,21
CCn1c2ccccc2c2nc3cc(S(=O)(=O)N4CCOCC4)ccc3nc21,0,-32,-8,31*,-18,.
CCC(C)c1ccccc1OCCCCN1CCCC1 (stereo unspecified),.,.,.,.,.,64*
Cc1nn(C)c(C)c1CN(C)C(=O)c1nn2c(c1Br)NC(c1cccs1)CC2C(F)(F)F (stereo unspecified),.,.,.,.,.,42
CC(=O)c1cccc(NC(=O)c2cc(-c3ccc(F)cc3)on2)c1,-7,18,71*,-2,73,.
COc1cc(NC(=O)CN2C(=O)NC(C)(CC(C)C)C2=O)cc(OC)c1 (stereo unspecified),43,-13,93*,-1,-41,3
COc1ccc(CNC(=O)C(CCSC)NS(=O)(=O)c2ccccc2F)cc1 (stereo unspecified),.,.,.,.,.,79*
CCOc1cc(C2CC(=O)N3CN(C4CCCCC4)CSC3=C2C#N)ccc1O (stereo unspecified),2,19,38,-5,82*,.
CCSc1ccc2cc(OC)ccc2[n+]1CC,.,.,.,.,.,0
SMILES,F-actin modifier,S1P2 antag,VCAM1 TNFa inh,S1P2 agonist,TNFa cytotox,E-sel TNF inh
CCOc1cc(CNc2ccc3c(c2)OCCO3)cc(Br)c1OC,39*,-18,43,2,37,-34
CC(C)(C)NC(=O)C(c1ccco1)N(C(=O)Cn1nnc(-c2ccc(F)cc2)n1)c1ccccc1 (stereo unspecified),-9,5,19,-2,-24,.
CCn1c(CN2CCN(c3ccc(Cl)cc3)CC2)nc2ccccc21,10,18,58*,14,-19,14
N/C(=N\OC(=O)Oc1ccccc1)c1cccc([N+](=O)[O-])c1,.,.,.,.,.,-16
CCOC(=O)C1CCN(Cc2cn[nH]c2-c2ccccc2)CC1,-8,4,-6,-4,-31,2
O=C(Cn1c(=O)c(=O)n(Cc2ccccc2)c2ccc(Cl)cc21)Nc1cccc(F)c1,.,.,.,.,.,-5
CCOc1ccc(N2C(=O)CSC2c2ccncc2)cc1 (stereo unspecified),40,-10,91*,-5,-48,14
Cc1ccc(NC(=O)C2CCCN(S(=O)(=O)c3c(C)noc3C)C2)nc1 (stereo unspecified),33,12,-16,-6,-3,65*
Cc1oc2c(C)c(O)ccc2c(=O)c1-c1cnn(-c2ccccc2)c1,-18,-27,13,7,-15,59*
CSCCC(NS(=O)(=O)c1ccccc1F)C(=O)OCc1ccccc1Cl (stereo unspecified),.,.,.,.,.,15
O=c1cc([O-])[n+]2c3n1CCCN3CCC2,.,.,.,.,.,31
Cc1cccc(NCN2C(=O)c3ccccc3C2=O)c1,10,7,-4,-8,-12,-10
CCOC(=O)CSc1nc2cc(OC)ccc2cc1C#N,5,-19,-9,-7,-29,100*
CCC(=O)N1C(C(=O)NCc2ccc(OC)cc2)CSC1c1ccc(OC)cc1 (stereo unspecified),0,5,4,-3,-8,-18
CC1(C)CN(c2ccccc2)N(Cc2ccc(F)cc2)C1=O,-7,11,15,-1,-5,1
Cn1c(SCc2ccc(Br)cc2)nnc1-c1ccncc1,1,3,-1,1,-16,73*
O=C(Cc1cccs1)NNC(=S)NC(=O)c1ccc(F)c(F)c1,.,.,.,.,.,76*
Cc1cccc(C(=O)NNC(=O)Nc2ccccc2)c1,.,.,.,.,.,65*
O=C(C1CCCO1)N1CCN(c2c3c(nc4cc(-c5ccc(F)cc5)nn24)CCC3)CC1 (stereo unspecified),30,10,-1,-3,4,65*
CCOC(=O)/C=C/C(=O)OCC(=O)Nc1ccc(Cl)cc1Cl,.,.,.,.,.,-2
Nc1ccc(Br)cc1-c1nc2ccccc2[nH]c1=O,.,.,.,.,.,100*
COCCn1c(C(C)C)nc2oc3ccccc3c(=O)c2c1=O,-29,-6,2,-3,-23,.
Cc1ccc(C)c(NC(=O)C2CCCN2/C=C/C(=O)C(F)(F)F)c1 (stereo unspecified),.,.,.,.,.,-24
COCCCn1c(N)c(-c2nc3ccccc3n2C)c2nc3ccccc3nc21,.,30,-10,-10,-19,7
CC(C)(C)NC(=O)C1N(c2cccnc2)C(=O)C2C(C(=O)Nc3ccccc3F)C3(C)C=CC21O3 (stereo unspecified),72*,13,-4,-8,-10,-14
CC(=O)Nc1ccc(/C(C)=N/Nc2nc(Nc3cccc4ccccc34)nc(N3CCOCC3)n2)cc1,.,.,.,.,.,-8
c1ccc(-c2nc3ccccn3c2NCc2ccc3c(c2)OCO3)cc1,0,6,10,174*,11,-39
